# Measured values: the supplement of paper PMC6135742
# Counter-ions that a name gives are not always drawn. ± gives the standard deviation of the averaged measurements. In all, about 2,600 compounds were measured (“MBP+ mature oligodendrocyte number relative to DMSO vehicle control”: median about -0.34, highest 2% from about 13 on). The list comes from a sample in which the highest values are over-represented; it also holds similar structures and randomly drawn compounds.
# Test system: jimpy (Plp1 jimpy) mouse iPSC-derived oligodendrocyte progenitor cells
# Assay: MBP+ mature oligodendrocyte number relative to DMSO vehicle control (SDs above negative control mean); higher = more surviving jimpy oligodendrocytes (rescue)
# Conditions: 10 µM; 3 days
# Method: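 Primary phenotypic screen of >3,000 bioactive compounds (Selleck L1700 and Sigma LO1280 libraries) at a single dose of 10 µM. Compounds were added to jimpy (Plp1 mutant) mouse iPSC-derived OPCs at the start of thyroid hormone-induced oligodendrocyte differentiation, one well per compound in 384-well plates. After 3 days cells were stained for MBP, Sox10 and DAPI and imaged with an Operetta system. MBP+ oligodendrocyte number and total cell number were expressed as the number of SDs above the mean of the DMSO negative control on the same plate (n=16 control wells per plate). Hits were defined as >=4 SD for oligodendrocytes and >=2 SD for total cells.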
row,SMILES,MBP+ mature oligodendrocyte number
1,N=C(N)Nc1ccc(C(=O)Oc2ccc3cc(C(=N)N)ccc3c2)cc1 [Nafamostat Mesylate],-3.03
2,NC1CONC1=O (racemic) [DL-Cycloserine],0.353
3,O=C(Nc1ccccc1Br)N[C@@H]1CCN(c2ccc(C(F)(F)F)cn2)C1,1.22
4,O=C(Nc1cccnc1)N1CCC(Cc2cccc(Oc3ccc(C(F)(F)F)cn3)c2)CC1 [PF 3845 hydrate],10.1
5,O=C(Nc1cccnc1)N1CCC(Cc2cccc(Oc3ccc(C(F)(F)F)cn3)c2)CC1,19.5
6,Cn1ccc2cc3c(cc21)CCN3C(=O)Nc1cccnc1,0.574
7,Nc1nccc(Oc2ccc(NC(=O)c3c[nH]cc(-c4ccc(F)cc4)c3=O)cc2F)c1Cl,7.17
8,C[C@@H](O[C@H]1OCCN(Cc2nn(P(=O)(O)O)c(=O)[nH]2)[C@H]1c1ccc(F)cc1)c1cc(C(F)(F)F)cc(C(F)(F)F)c1 [Fosaprepitant dimeglumine salt],-2.44
9,CN1CC(=O)N=C1NC(=O)Nc1cccc(Cl)c1 [Fenobam],-0.794
10,Nc1nc2c(c(=O)[nH]1)C[C@@H](CCc1ccc(C(=O)N[C@@H](CCC(=O)O)C(=O)O)cc1)CN2 [Lometrexol hydrate],0.225
11,CCn1cc(-c2ccnc3[nH]c(-c4cccc(CN(C)C)c4)cc23)c(-c2ccc(NC(=O)N(C)C)cc2)n1,-5.93
12,CN(C)C(=O)c1ccc(S(=O)(=O)c2ccc(NC(=O)[C@@](C)(O)C(F)(F)F)c(Cl)c2)cc1,19.5
13,C[C@H](Oc1cc(-c2cnn(C3CCNCC3)c2)cnc1N)c1c(Cl)ccc(F)c1Cl [(S)-crizotinib],-4.58
14,Cc1ccc(Nc2c(F)cccc2Cl)c(CC(=O)O)c1 [Lumiracoxib],0.263
15,COC(=O)[C@H](c1ccccc1Cl)N1CCc2sccc2C1 [Clopidogrel],1.42
16,Clc1ccccc1CN1CCc2sccc2C1 [Ticlopidine HCl],18.4
17,CN1CCC(=C2c3ccccc3CCc3sccc32)CC1 [Pizotifen Malate],-6.09
18,COC(=O)C1=C(C)NC(C)=C(C(=O)OC)C1c1cccc(NC(=O)NCCCN2CCC(c3cccc(OC)c3)CC2)c1,< -3.85
19,CCc1nc(N)nc(N)c1-c1ccc(Cl)cc1 [Pyrimethamine],49
20,C[n+]1cccc(C(N)=O)c1 [1-Methylnicotinamide chloride],-0.176
21,N#CC[C@H](C1CCCC1)n1cc(-c2ncnc3[nH]ccc23)cn1,2.47
22,c1ccc(-c2[nH]ncc2-c2ccnc3ccccc23)nc1,-2.12
23,CCN(CC)CC#CCOC(=O)C(O)(c1ccccc1)C1CCCCC1 (centres undefined) [Oxybutynin chloride],29.7
24,CCCC(C(=O)OCCN(CC)CC)(c1ccccc1)c1ccccc1 [SKF-525A hydrochloride],-3.42
25,CCN(CC)CC#CCOC(=O)C(O)(c1ccccc1)C1CCCCC1 (centres undefined) [Oxybutynin Chloride],13.5

row,SMILES,MBP+ mature oligodendrocyte number
1,CCN(CC)CCOC(=O)C(c1ccccc1)c1ccccc1 [Adiphenine HCl],0.0731
2,Cc1cc2nc(NCCCO)n(CC(=O)c3cc(C(C)(C)C)c(O)c(C(C)(C)C)c3)c2cc1C,-4
3,CC[C@H](NC(=O)[C@H](C)NC)C(=O)N1C[C@@H](O)C[C@H]1Cc1c(-c2[nH]c3cc(F)ccc3c2C[C@@H]2C[C@H](O)CN2C(=O)[C@H](CC)NC(=O)[C@H](C)NC)[nH]c2cc(F)ccc12 [Birinapant],-5.76
4,NCCCCCNCC12CC3CC(CC(C3)C1)C2 [IEM 1754 dihydrobroMide],-4.82
5,O=C1NCC2(CCN(CCc3ccccc3)CC2)O1 [Fenspiride HCl],21.6
6,O=C1NCN(c2ccccc2)C12CCN(CCCC(c1ccc(F)cc1)c1ccc(F)cc1)CC2 [Fluspirilene],-4.41
7,O=C1NCC2(CCN(CCc3ccccc3)CC2)O1 [Fenspiride hydrochloride],10.5
8,O=C(O)P(=O)(O)O [Foscarnet Sodium],-1.56
9,CC(=O)OC[C@H]1O[C@@H]([S-])[C@H](OC(C)=O)[C@@H](OC(C)=O)[C@@H]1OC(C)=O.CCP(CC)CC.[Au+] [Auranofin],< -3.85
10,CCCC1O[C@@H]2C[C@H]3[C@@H]4CCC5=CC(=O)C=C[C@]5(C)[C@H]4[C@@H](O)C[C@]3(C)[C@]2(C(=O)CO)O1 (some centres undefined) [Budesonide],13.4 ± 10
11,CC1(C)O[C@@H]2C[C@H]3[C@@H]4CCC5=CC(=O)C=C[C@]5(C)[C@H]4[C@@H](O)C[C@]3(C)[C@]2(C(=O)CO)O1 [Desonide],9.44
12,C[C@]12C=CC(=O)C=C1CC[C@@H]1[C@@H]2[C@@H](O)C[C@@]2(C)[C@H]1CC[C@]2(O)C(=O)CO [Prednisolone],7.54
13,Nc1ccccc1NC(=O)c1ccc(CNc2nccc(-c3cccnc3)n2)cc1 [Mocetinostat (MGCD0103)],< -6.7
14,"CC(O)C(O)[C@H]1CNc2nc(N)[nH]c(=O)c2N1 (stereo partly drawn) [(6R)-5,6,7,8-Tetrahydro-L-biopterin hydrochloride]",-1.5
15,"CCCn1c(=O)c2c(ncn2C)n(CCC)c1=O [1,3-Dipropyl-7-methylxanthine]",0.502
16,CO/N=C(\C(=O)N[C@@H]1C(=O)N2C(C(=O)O)=C(Cn3ccc(=N)n3CCO)CS[C@H]12)c1csc(N)n1 [Cefoselis Sulfate],0.982
17,CC(C)[C@H](NC(=O)c1ccc2ccccc2n1)C(=O)N[C@@H](CC(=O)O)C(=O)COc1c(F)cccc1F,24.8
18,CC(C)C[C@H](NC(=O)[C@@H](NC(=O)c1cccc(-c2ccccc2)n1)[C@@H](C)O)B(O)O,< -6.7
19,C[C@H](NC(=O)C(=O)Nc1ccccc1C(C)(C)C)C(=O)N[C@@H](CC(=O)O)C(=O)COc1c(F)c(F)cc(F)c1F [Emricasan],10.3
20,NC[C@@H]1O[C@H](c2ccccc2)Cc2c1ccc(O)c2O,-0.675
21,NC(N)=NC(N)=Nc1ccccc1 [1-Phenylbiguanide],0.289
22,CC[C@H](/C=C/[C@@H](C)[C@H]1CC[C@H]2[C@@H]3CC=C4C[C@@H](O)CC[C@]4(C)[C@H]3CC[C@]12C)C(C)C [Stigmasterol],-1.84
23,C[C@]12CC[C@H](O)CC1=CC[C@@H]1[C@@H]2CC[C@]2(C)C(n3cnc4ccccc43)=CC[C@@H]12 [Galeterone],16.8
24,CC(=O)[C@H]1CC[C@H]2[C@@H]3CC=C4C[C@@H](O)CC[C@]4(C)[C@H]3CC[C@]12C [Pregnenolone],-3.89
